# Reference: PubChem BioAssay AID2284348 (EPA ToxCast)
# Records with an inconclusive call do not appear. Calls of active or inactive are those of the source. The calls were made as follows: active = hit-call score of the fitted dose curve at least 0.9, where 1 is the maximum; inconclusive = response in the unintended direction; inactive = score below 0.9.
# System: Japanese medaka Peroxisome Proliferator-activated Receptor alpha (PPARa), gene 100304458
# Assay: ATG_jmPPARa_EcoTox2: Attagene TRANS-FACTORIAL EcoTox-2 HepG2 Assay for Japanese medaka Peroxisome Proliferator-activated Receptor alpha (PPARa)
# Protocol: ATG_EcoTox2 is a cell-based, multiplexed assay created by modifying the existing Attagene TRANS-FACTORIAL system to include a panel of nuclear receptors from some or all the following species: human (Homo sapiens), african clawed frog (Xenopus laevis), rainbow trout (Oncorhynchus mykiss), japanese medaka (Oryzias latipes), and zebrafish (Danio rerio). The ECOTOX2-FACTORIAL format uses HepG2, a human liver cell line, with measurements taken at 24 hours after chemical dosing in a 24-well plate. ATG_jmPPARa_EcoTox2 is one of 29 assay components calculated in the ATG_EcoTox2 assay. It is designed to make measurements of mRNA induction, a form of inducible reporter, as detected with fluorescence intensity signals by Reverse transcription polymerase chain reaction (RT-PCR) and Capillary electrophoresis technology.The assay endpoint ATG_jmPPARa_EcoTox2 was analyzed in the positive analysis fitting direction relative to DMSO as the negative control and baseline of activity. Using a type of inducible reporter, measures of mRNA for gain-of-signal activity can be used to understand the reporter gene at the transcription factor-level as they relate to the gene PPARa. Furthermore, this assay endpoint can be referred to as a […], because this assay has produced multiple assay endpoints where this one serves a reporter gene function. To generalize the intended target to other relatable targets, this assay endpoint is annotated to the nuclear receptor intended target family, where the subfamily is non-steroidal.
# Human liver HepG2 cells are transiently transfected with multiple reporter transcription units (MRTUs) in 6-well plates using FuGene 6 reagent (Roche; 3 ml FuGene/1 mg DNA). The MRTU constructs are regulated by a cis-regulating element (promoter). Each RTU expresses a GAL4-UAS that regulates the transcription of a nearby target reporter gene sequence. A major difference between the CIS and TRANS system is that in CIS activities of endogenous TFs are measured, whereas the TRANS assay evaluates changes in activities of exogenous, chimeric NR-Gal4 proteins. […] At the end of 24 hour incubation, total RNA was isolated using TriZol reagent (Invitrogen). The isolated RNA is then reverse-transcribed using oligo(dT) primer and Mo-MLV reverse transcriptase (Invitrogen) with DNAse I (Ambion) treatment for 30 min. The one-tenth of the produced cDNA was amplified by PCR using Taq DNA polymerase (Invitrogen) and two reporter sequence-specific primers. The PCR products were fluorescently labeled by primer extension with 6-arboxyfluorescein (6-FAM) 5'-labeled reporter sequence-specific primer (2 min at 95 C, 20 s at 68 C and 10 min at 72 C) and these products were digested with 5U of HpaI (New England Biolabs) for 2h at 37 C. The fragments were purified using Qiaquick PCR columns (Qiagen), analyzed on an ABI 3130xL genetic analyzer (Applied Biosystems) with peak positions identified by using a set of X-rhodamine (ROX)-labeled MapMarker1000 molecular weight standards (BioVentures). The raw capillary electrophoresis data was processed using Attagraph software (Attagene).
Compound,outcome,AC50
C=C(c1ccc(C(=O)O)cc1)c1cc2c(cc1C)C(C)(C)CCC2(C)C,inactive,–
CC(C)OC(=O)C(C)(C)Oc1ccc(C(=O)c2ccc(Cl)cc2)cc1,inactive,–
C[C@]12C=CC(=O)C=C1CC[C@@H]1[C@@H]2C(=O)C[C@@]2(C)[C@H]1CC[C@]2(O)C(=O)CO,inactive,–
CN(CCOc1ccc(CC2SC(=O)NC2=O)cc1)c1ccccn1 (stereo unspecified),inactive,–
CC(C)(Oc1ccc(Cl)cc1)C(=O)O,inactive,–
Cc1nc(-c2ccc(C(F)(F)F)cc2)sc1C(=O)NCc1ccc(OC(C)(C)C(=O)O)cc1,–,0.0807 µM (active)
Cc1ccc(C)c(OCCCC(C)(C)C(=O)O)c1,inactive,–
Cc1cccc(Nc2cc(Cl)nc(SCC(=O)O)n2)c1C,–,63.8 µM (active)
C[C@@H]1C[C@H]2[C@@H]3CCC4=CC(=O)C=C[C@]4(C)[C@@]3(F)[C@@H](O)C[C@]2(C)[C@@]1(O)C(=O)COP(=O)(O)O,inactive,–
CC(C)(Oc1ccc(CCNC(=O)c2ccc(Cl)cc2)cc1)C(=O)O,–,45.9 µM (active)
CC(C)(Oc1ccc(C2CC2(Cl)Cl)cc1)C(=O)O (stereo unspecified),–,58.5 µM (active)
